A selection: hits, their analogues and other compounds. The true share with any hit is near 15%.
Pf growth 48h: inhibits P. falciparum growth in the first generation, 48 h | AID 504832 | Potency, µM (titrated, usually from 28.7 µM), inactives show top-dose activity change, negative = inhibition, hits mostly inhibitors | P. falciparum luciferase growth in erythrocytes, 48 h | 5.9% of 310,000 active; note: potency is the fitted concentration of half-maximal effect; % is set by controls: 0 for no effect and ±100 for the full control effect
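Parasite viability was followed by luminescence of a genomically integrated firefly luciferase. Cultures held 0.1% parasitemia at 2% hematocrit (final), incubated under 5% CO2 at 37 C.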
HCV inhibitor: inhibitors of hepatitis C virus infection | Huh7.5.1 HCVcc-Cre infection, luciferase reporter, 44 h | Potency, µM (doses to about 41.8 µM), for inactives: at the top dose activity change, negative = inhibition, most hits filed as inhibitors | 3.4% of 340,000 active | AID 651820; note: potency is the fitted concentration of half-maximal effect; % is set by controls: 0 for no effect and ±100 for the full control effect
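Infectious HCV cell culture screen: compound-treated cells (1,000/well, pre-plated 4 h) are infected with HCVcc-Cre at roughly 0.5 moi and grown 44 h. Infection is quantified by luciferase signal after 15 min substrate incubation at room temperature.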
Pf growth 96h: P. falciparum growth inhibition at 96 hour, primary screen for plastid delayed-death inhibitors. P. falciparum luciferase reporter growth, 96 h. Potency, µM (series often up to 28.7 µM), for the others: at the top dose activity change, negative = inhibition, hits mostly inhibitors. 6.9% of 320,000 active; note: potency is the fitted concentration of half-maximal effect; % is set by controls: 0 for no effect and ±100 for the full control effect
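P. falciparum expressing integrated firefly luciferase, in erythrocytes at 2% hematocrit, 0.05% parasitemia, incubated with compounds 96 h at 37 C, 5% CO2. Growth inhibition read as loss of luminescence; two-generation exposure targets delayed-death apicoplast inhibitors.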
Sm TGR block: blocks Schistosoma mansoni thioredoxin glutathione reductase; Q962Y6; purified TGR, DTNB reduction, TNB absorbance 405 nm; Potency, µM (series often up to 114 µM), for the others: at the top dose activity change, negative = inhibition, usual class: inhibitors; 3% of 360,000 active; note: potency is the fitted concentration of half-maximal effect; % is set by controls: 0 for no effect and ±100 for the full control effect; nearly all actives have a fitted effect of over 60% in size
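Kinetic colorimetric format: TGR-catalysed, NADPH-driven DTNB reduction monitored via TNB absorbance. Enzyme dispensed at 20 nM; compound exposure 15 min at room temperature before reaction start.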
HCMV antiviral: human cytomegalovirus inhibition; activity change, negative = inhibition, % at 57.5 µM; 4.5% of 410,000 active; HFF cells, HCMV-luciferase reporter, 72 h; hits give low values; AID 1259415; in the data active = activity change below about -60%; inconclusive = no clear call, values can overlap the other calls; inactive = above about -39%; note: % is set by controls: 0 for no effect and ±100 for the full control effect
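Steps: HFFs plated, 16 h 37C; compounds added; HCMV-luciferase added to MOI 1 PFU/cell; 72 h 37C; OneGlo reagent, 5 min room temperature; luminescence read, normalized to controls.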
SARS PLpro yeast: blocks SARS-CoV papain-like protease in a yeast assay; 0.19% of 330,000 active; Potency, µM (highest dose often 32.9 µM), inactives show at the top dose activity, positive = growth rescue, hits mostly activators; S. cerevisiae expressing SARS-CoV PLpro, growth rescue; AID 485353; calls by dose curve; note: potency is the fitted concentration of half-maximal effect; 0% is about no effect; nearly all actives have a fitted effect of over 55% in size
The depositor's hits bear a star; ? = inconclusive; · = not tested or not shown; ! = not confirmed by another sample; [ ] = another dose, or the depositor's remark. Unless noted, calls come from the whole dose curve; as a rule, active = well fitted curve in the direction sought with a large enough effect; inconclusive = small, poorly fitted or top-dose-only effect, or another doubt; inactive = no such curve, though single readings can be large; an effect the other way counts as inactive or inconclusive.

SMILES	Pf growth 48h	HCV inhibitor	Pf growth 96h	Sm TGR block	HCMV antiviral	SARS PLpro yeast
CC(=O)Nc1ccc(S(=O)(=O)N(CC(=O)NCC2CCCO2)Cc2ccccc2Cl)cc1 (stereo unspecified)	·	·	·	·	8.1	·
OCCOCCN1CCN(C(c2ccccc2)c2ccc(Cl)cc2)CC1 (stereo unspecified)	?	1.41µM*!	?	-0.2%	-60.1*	4.9%
CCOc1ccc(-c2nnn(CC(=O)NCc3ccc(F)cc3)n2)cc1OCC	2.5%	-5.4%	?	10.4%	51.8	2.9%
O=C(O)c1cccc(Cn2c(Cl)c(/C=N/NC(=O)c3ccccc3Cl)sc2=O)c1	21.3%	32.7%	-17.0%	-4.7%	-5.4	3.6%
O=C(Nc1ccccc1N1CCCC1)c1cccc(F)c1	9.1%	-8.2%	-7.5%	-6.3%	-3.3	0.8%
C[N+]1(CC(=O)NNc2c3ccccc3nc3ccccc23)CCOCC1	?	·	12.7%	9.9%	-96.3*	0.6%
COC(=O)C1=C(c2ccc(Cl)c(C(F)(F)F)c2)C[C@@H]2CC[C@H]1N2C(=O)NCCOc1ccccc1	11.7µM*	?	4.65µM*	-13.2%	·	-13.7%
O=S1(=O)c2ccccc2N(Cc2cccc(F)c2)c2ccccc21	·	·	·	-10.4%	-19.6	·
Cc1ccc(C)c(NC(=O)CN2C(=O)C3(SCC(=O)N3c3ccc(C)c(C)c3)c3ccccc32)c1 (stereo unspecified)	·	·	·	23.2%	17.4	·
COc1ccc(N(CC(=O)N2CCN(C)CC2)S(=O)(=O)c2cc(C)ccc2OC)cc1Cl	-10.5%	-10.1%	8.28µM*	14.0%	114.4	5.6%
COc1cc(-c2nc(-c3ccc(NC(=O)c4ccc5c(c4)OCO5)cc3)no2)cc(OC)c1OC	50.5%	?	·	-4.5%	60.2	-1.3%
COc1ccc(CCN2C(=S)N(c3ccc(Cl)cc3)C(=O)C2CC(N)=O)cc1OC (stereo unspecified)	10.4µM*	?	11.7µM*	1.3%	-32.4	-0.2%
Cc1ccc(Cn2nnnc2CN2CCC(NC(=O)c3ccc(Br)cc3)CC2)cc1	3.7µM*	-10.4%	?	-25.9%	-17.3	7.3%
Cc1ccc(NC(=O)c2c(-c3c(F)cccc3Cl)noc2C)cc1F	9.28µM*	?	?	-0.4%	25.4	-6.5%
CC(C)(C)c1cc(NC(=O)Nc2ccc(Br)cc2Cl)no1	-26.5%	-27.1%	13.1µM*	-7.0%	?	-1.2%
O=C(CNC(=O)c1cccs1)Nc1ccc(N2CCOCC2)cc1	74.1%	9.7%	93.8%	3.1%	-21.0	0.1%
COc1ccc(N2C(=O)/C(=C\c3ccco3)N=C2SCC(=O)N(C(C)C)C(C)C)cc1Cl	10.4µM*	-17.3%	?	?	-30.2	-6.9%
CCOc1cc2c(cc1OCC)C(c1ccc(F)cc1)NCC2 (stereo unspecified)	·	9.4%	·	·	-1.2	·
COc1ccc(CNC(=O)c2ccc3c(c2)N(Cc2cccc(Cl)c2)C(=O)c2ccccc2S3)c(OC)c1	·	·	·	4.6%	-31.3	·
O=C(c1ccc(F)cc1)N1CCC(c2nc3ccccc3s2)CC1	·	·	·	-1.2%	-9.7	·
COc1cccc(N(CC(=O)N2CCC(C)CC2)S(=O)(=O)c2ccc(C)cc2)c1	·	·	·	-4.7%	-8.6	·
Cc1ccc(-c2nc(CS(=O)CC(=O)NCc3ccccn3)c(C)o2)cc1 (stereo unspecified)	·	17.3%	-3.2%	56.2µM*	50.9	10.7%
CCCOC(=O)c1cc(-c2ccc(/C=C3/C(=O)N(C)C(=O)C(C#N)=C3C)o2)ccc1Cl	·	10.1%	·	·	·	·
CCOC(=O)C(NC(=O)c1ccccc1)(Nc1cc(C)on1)C(F)(F)F (stereo unspecified)	19.2%	-20.5%	5.22µM*	1.8%	21.8	-3.2%
COC(=O)CCC(=O)N1CCC(CCC(=O)NCc2ccc(F)cc2)CC1	-5.8%	-1.9%	5.22µM*	4.3%	82.5	-0.9%
SMILES	Pf growth 48h	HCV inhibitor	Pf growth 96h	Sm TGR block	HCMV antiviral	SARS PLpro yeast
Cc1c(NC(=O)c2cccc(NC(=O)COc3ccc(C#N)cc3)c2)c(=O)n(-c2ccccc2)n1C	14.6%	-2.0%	68.3%	-6.1%	-13.5	-0.6%
CC(C)NC(=S)NC(=O)c1ccc(-c2ccccc2)cc1	?	14.1µM*	22.4%	?	-80.9*	3.3%
OCCCn1c(C(CO)Nc2nc(-c3ccc(Cl)cc3)cs2)nc2ccccc21 (stereo unspecified)	·	?	·	·	54.0	·
COc1ccc(-n2nc(C(=O)NCc3ccco3)c3ccccc3c2=O)cc1	·	-13.2%	3.29µM*	67.4%	-20.2	-6.6%
O=C(Nc1ccc(C(=O)N2CCCCC2)cc1)C1=CSCCO1	60.9%	25.5%	?	-11.5%	-19.7	-7.0%
COc1ccc2c(c1)[nH]c1c(=O)n(CCC3=CCCCC3)cnc12	40.2%	5.0%	·	8.5%	4.7	-3.4%
COc1ccc(-n2c(-c3ccccc3Br)nc3ccccc3c2=O)cc1	-3.9%[0.00184 µM]	-15.8%	-25.3%	1.4%	-62.8*	-1.5%
CC(C)(C)n1nnnc1C(c1cccs1)N1CCCC2(CCCCC2)C1 (stereo unspecified)	5.22µM*	5.7%	?	-7.4%	-12.7	-52.7%
O=c1[nH]c(SCc2ccccc2Cl)nc2c1CCC2	7.3%	-21.5%	-126.0%	0.0%	18.0	-0.4%
O=C(CN1CCCCCC1)Nc1cc(C(F)(F)F)ccc1Cl	6.4%	-2.6%	0.0%	-15.9%	?	-1.9%
Cc1cccc(C)c1NC(=O)C1(C)CCC(=O)N1C1CC1 (stereo unspecified)	·	·	·	·	-20.1	·
CCOc1cc(N2CCOCC2)c(OCC)cc1NC(=O)c1ccc2ccccc2n1	13.1µM*	?	?	5.0%	20.9	-1.6%
Cc1ccc(NC(=O)c2cc(S(=O)(=O)N3CCc4ccccc43)ccc2F)cc1Cl	·	·	·	6.5%	13.5	·
CCOC(=O)CCn1c(=O)c2cccn2c2cccnc21	·	·	·	0.5%	104.0	·
CCN(CC)P(=O)(Nc1ccccc1Br)c1ccc(N(C)C)cc1NC(=O)c1ccco1 (stereo unspecified)	?	?	9.28µM*	-2.7%	-60.5*	1.1%
Cc1ccc(-c2nnc3ccccc3c2C(=O)Nc2cccc(C(F)(F)F)c2)cc1	·	·	·	-0.3%	0.0	·
COc1cccc(C(=O)Nc2cccc(C(=O)N3CCOCC3)c2)c1	20.0%	5.3%	·	-0.6%	-66.4*	4.3%
O=C(C(Br)=Cc1ccccc1)c1ccccc1	·	?	·	·	-83.2*	·
N#Cc1ccc(Nc2nc(-c3ccccc3)cs2)cc1	·	·	·	·	8.2	·
CCN1CCN(c2oc(/C=C/c3ccc(OC)c(OC)c3)nc2C#N)CC1	·	·	·	-3.8%	49.5	·
